Measurements: PubChem BioAssay (EPA / NIEHS)
Calls of active or inactive are those of the source. The calls were made as follows: active = hit-call score of the fitted dose curve at least 0.9, where 1 is the maximum; inactive = score below 0.9.

What follows are compounds tested on Monocyte Chemoattractant Protein-1 (MCP1), CCL2 (gene 6347) (assay: BSK_LPS_MCP1: BioMAP Diversity Plus: LPS Assay for Monocyte Chemoattractant Protein-1 (MCP1) Biomarker Activity (AID 2283081;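 as to AC50: co-culture stimulated with LPS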)). Settings: primary human HUVEC with PBMC; actives raise or lower the signal.
Description: BSK_LPS is a cell-based, multiplexed-readout assay that uses umbilical vein endothelium and peripheral blood mononuclear cells, a human vascular primary cell co-culture, with measurements taken at 24 hours after chemical dosing in a 96-well plate.BSK_LPS_MCP1 is an assay component measured in the BSK_LPS assay. It measures MCP-1 antibody related to regulation of gene expression using ELISA technology.Data from the assay component BSK_LPS_MCP1 was analyzed into 1 assay endpoint. This assay endpoint, BSK_LPS_MCP1, was analyzed with bidirectional fitting relative to DMSO as the negative control and baseline of activity. Using a type of binding reporter, gain or loss-of-signal activity can be used to understand changes in the signaling as they relate to the gene CCL2. Furthermore, this assay endpoint can be referred to as a primary readout, because this assay has produced multiple assay endpoints where this one serves a signaling function. To generalize the intended target to other relatable targets, this assay endpoint is annotated to the cytokine intended target family, where the subfamily is chemotactic factor.
The levels of cell surface (or secreted, indicated by the prefix "s") biomarker endpoints were measured by ELISA. Overt cytotoxicity to cells in confluent adherent cultures (all systems other than the BT system) was assessed by measuring total protein levels using sulforhodamine B (SRB) staining in parallel cultures at the time of biomarker measurements, indicated as SRB endpoints. For proliferation assays for adherent cell types, individual cell types are cultured at sub-confluence and relative cell numbers quantified by SRB staining at time points optimized for each system (48 h: 3C and CASM3C systems; 72 h: BT and HDF3CGF systems; 96 h: SAg system). SRB was performed by staining cells with 0.1% SRB after fixation with 10% TCA and reading wells at 560 nm.Viability and proliferation of PBMC (T cells) was quantified by Alamar Blue reduction for the SAg and BT systems. For PBMC viability (referred to as PBMC Cytotoxicity within the assay endpoint names), cells were plated (75,000/well in a 96-well plate) and then chemical samples added for 1 h before addition of activators, SEB and TSST-1 (20 ng/mL final concentration each). Cells were incubated for 90 h. Then, Alamar Blue (20 uL/well) (Invitrogen, Cat DAL1100) was added for 6 h, and the plates were read with a fluorescence microplate reader at 546/580 nm (excitation/emission). For PBMC proliferation, cells were plated and activated as above but incubated for only 16 h prior to addition of Alamar Blue. Plates were read after 6 h.

SMILES	AC50	outcome
CCN(CC)CCOc1ccc(C(=C(Cl)c2ccccc2)c2ccccc2)cc1	14.3 µM (active)	
OCC(CO)n1cnc(-c2ccc(F)cc2)c1-c1ccnc(Oc2ccccc2)n1	0.51 µM (active)	
OCC(O)CO		inactive
O=C(NS(=O)(=O)/C=C/c1cccs1)c1ccc(F)cc1Br		inactive
COc1ccc(C(=O)Nc2nc3ccccc3c(NCc3ccccc3)c2C#N)cc1		inactive
CCCCC(CC)COP(=O)(OCC(CC)CCCC)OCC(CC)CCCC (stereo not given)		inactive
O=C1c2c(O)cccc2Cc2cccc(O)c21		inactive
CC(C)c1cccc(C(C)C)c1		inactive
CCCCCCCCCC[N+](C)(C)[O-]		inactive
CCCCCCC(C=O)=Cc1ccccc1		inactive
CCC(C)N(C)C(=O)c1cc2ccccc2c(-c2ccccc2Cl)n1 (stereo not given)		inactive
COc1ccc(OC(F)(F)F)cc1CN[C@H]1CCCN[C@H]1c1ccccc1	7.98 µM (active)	
CSc1ccc(Oc2ccc(S(N)(=O)=O)cc2CN(C)C)cc1C		inactive
O=[Si]=O		inactive
CC(C)OC(=O)C(C)(C)Oc1ccc(C(=O)c2ccc(Cl)cc2)cc1	29.7 µM (active)	
CC(=O)CC(c1ccccc1)c1c(O)c2ccccc2oc1=O (stereo not given)		inactive
C=CCCCCCCCCCCCC		inactive
CCCC(=O)O		inactive
Cn1cnc2c1c(=O)[nH]c(=O)n2C		inactive
NC=O		inactive

SMILES	AC50	outcome
Cc1cn([C@H]2C=C[C@@H](CO)O2)c(=O)[nH]c1=O		inactive
O=C(O)c1cccnc1		inactive
O=C(O)CN(CC(=O)O)CC(=O)O		inactive
CC(=O)S[C@H](C(=O)N[C@H]1Cc2ccccc2[C@H]2CCC[C@@H](C(=O)O)N2C1=O)C(C)C		inactive
CC(=O)OC1CC(C)OC(C)O1 (stereo not given)		inactive
Cc1ccc(C(C)(C)C)c(O)c1		inactive
COC(=O)[C@H]1[C@H]2C[C@@H]3c4[nH]c5cc(OC)ccc5c4CCN3C[C@H]2C[C@@H](OC(=O)c2cc(OC)c(OC)c(OC)c2)[C@@H]1OC	18.6 µM (active)	
CCCCc1nc2cccnc2n1Cc1ccc(-c2ccccc2-c2nnn[nH]2)cc1		inactive
CCCCCCC(CCCCCCCCCCC(=O)OCC(COC(C)=O)OC(C)=O)OC(C)=O (stereo not given)		inactive
CC(C)(O)c1ccc(CNC(=O)c2cccnc2Oc2ccc(F)cc2)cc1		inactive
Cc1occc(=O)c1O		inactive
O=C1CCCCC1		inactive
Cc1cc(SC2=C(O)C[C@@](CCc3ccc(N)cc3)(C(C)C)OC2=O)c(C(C)(C)C)cc1CO		inactive
O=C(O)CC(O)(CC(=O)O)C(=O)O		inactive
CC(COCC(C)OC(=O)c1ccccc1)OC(=O)c1ccccc1 (stereo not given)		inactive
Cc1c(C)c2c(c(C)c1O)CCC(C)(COc1ccc(CC3SC(=O)NC3=O)cc1)O2 (stereo not given)	30.8 µM (active)	
CN(C)CCCN1c2ccccc2Sc2ccc(Cl)cc21	26 µM (active)	
CC(C)(C)c1ccccc1		inactive
CS(=O)(=O)c1ccc([C@@H](C[C@H]2CCC(=O)C2)C(=O)Nc2cnccn2)cc1Cl		inactive
CCc1cc(C2=C(C(=O)O)N(c3ccccc3C(F)(F)F)S(=O)(=O)c3ccccc32)cc2c1OCO2		inactive
